An excerpt weighted towards active compounds, which were near 19% of everything screened.
TDP1 cell CPT: growth inhibition of DT40 Tdp1-/-;hTDP1 cells with camptothecin (screen for TDP1 inhibitors). chicken DT40 Tdp1-/-;hTDP1 cells + 20 nM CPT, ATP luminescence, 48 h. Potency, µM (highest dose often 46.2 µM), inactives show top-dose activity change, negative = growth inhibition, most hits filed as inhibitors. 12% of 420,000 active; also: potency is read from the fitted curve at half-maximal effect; % is scaled to controls: 0 for no effect and ±100 for the full control effect; nearly all actives have a fitted effect of over 55% in size
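Chicken DT40 Tdp1-/- cells stably complemented with human TDP1 were seeded at 400 cells/well in medium containing 20 nM camptothecin, exposed to pin-transferred compounds, and grown at 37 °C for at least 48 hr. Viability was read as ATP luminescence.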
DT40 TDP1 no CPT: qHTS for Inhibitors of human tyrosyl-DNA phosphodiesterase 1 (TDP1): qHTS in cells in absence of CPT; DT40 Tdp1-/- hTDP1 cells, no CPT, ATP luminescence, 48 h; Potency, µM (series often up to 46.2 µM), for the others: at the highest dose activity change, negative = growth inhibition, actives largely listed as inhibitors; 15% of 420,000 active; AID 686978, 2013; also: potency is read from the fitted curve at half-maximal effect; % is scaled to controls: 0 for no effect and ±100 for the full control effect; nearly all actives have a fitted effect of over 55% in size
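Growth kinetics read by CellTiter-Glo luminescence after ≥48 hr at 37 °C. Cells: DT40 Tdp1-/- stably carrying human TDP1, 400 per well, compound exposure in the absence of CPT (DMSO vehicle).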
IL-1B inflam inh: inflammasome signaling inhibition, IL-1 beta readout | THP-1 LPS/ATP IL-1B secretion, AlphaLISA, 16 h; stronger effect = lower value | activity change, % at 57.5 µM | 4.7% of 360,000 active; in the data active = activity change below about -50%; inconclusive = mostly about -30% to -49%; also: % is scaled to controls: 0 for no effect and ±100 for the full control effect
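THP-1 cells pretreated 1 hr with compounds (up to 57.5 uM final), then stimulated with LPS (250 ng/mL final) plus ATP (1.25 mM final); secreted IL-1B measured by AlphaLISA after 16 hr, decreased signal indicating inhibition.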
TGFb SMAD3 inh: inhibitors of TGF-b signaling; HepG2 CAGA-GFP TGF-b/SMAD3 reporter, GFP fluorescence, 18 h; TGF-beta stimulated, 500 pg/mL final; 1.2% of 410,000 active; Potency, µM (highest dose often 46.1 µM), for inactives: at the top dose activity, negative = inhibition, usual class: inhibitors; also: potency is read from the fitted curve at half-maximal effect; % is scaled to controls: 0 for no effect and ±100 for the full control effect; nearly all actives have a fitted effect of over 65% in size
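Smad-responsive CAGA-GFP expression was quantified in HEPG2 cells exposed to compounds and 500 pg/mL final TGF-beta for 18 h at 37 degrees C; unstimulated wells defined full inhibition.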
HepG2 tox: counter-screen for TGF-b inhibitors: cytotoxicity in HepG2 cells; HepG2 CAGA-GFP viability, ATP luminescence, 18 h; Potency, µM (highest dose often 46.1 µM), inactives show at the highest dose activity change, negative = cytotoxicity, actives largely listed as cytotoxic; 0.76% of 410,000 active; also: potency is read from the fitted curve at half-maximal effect
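HepG2 CAGA-GFP cells (1000/well, DMEM with 1% FBS) received compound, then TGF-beta at 500 pg/mL final, and were incubated 18 hours at 37 degrees C. Viability was read by CellTiter-Glo luminescence. Media-only wells were set as complete cell-killing and DMSO as no toxicity.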
ASM inhibitor: blocks human secretory acid sphingomyelinase; Potency, µM (series often up to 57.5 µM), without a hit: at the highest dose activity change, negative = inhibition, usual class: inhibitors; P17405; placental ASM, HMU-PC fluorogenic substrate, 60 min; 0.006% of 340,000 active; also: potency is read from the fitted curve at half-maximal effect
Target sequence (P17405 47-631 limits assumed): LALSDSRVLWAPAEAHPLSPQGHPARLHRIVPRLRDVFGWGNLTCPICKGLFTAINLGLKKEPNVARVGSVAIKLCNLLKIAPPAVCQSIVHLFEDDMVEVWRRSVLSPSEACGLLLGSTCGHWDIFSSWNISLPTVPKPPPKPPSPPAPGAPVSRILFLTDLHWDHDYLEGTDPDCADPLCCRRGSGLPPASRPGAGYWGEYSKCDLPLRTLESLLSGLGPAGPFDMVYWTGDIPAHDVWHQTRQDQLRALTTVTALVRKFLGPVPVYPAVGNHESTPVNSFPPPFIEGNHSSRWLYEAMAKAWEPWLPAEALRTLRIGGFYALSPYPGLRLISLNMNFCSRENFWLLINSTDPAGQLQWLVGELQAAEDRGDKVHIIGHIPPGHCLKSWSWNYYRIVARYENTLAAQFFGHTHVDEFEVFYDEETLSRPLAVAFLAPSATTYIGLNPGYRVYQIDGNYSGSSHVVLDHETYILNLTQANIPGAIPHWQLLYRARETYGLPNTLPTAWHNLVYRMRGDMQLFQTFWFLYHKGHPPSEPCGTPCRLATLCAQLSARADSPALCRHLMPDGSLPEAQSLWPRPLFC
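qHTS format. ASM enzyme prepared from human placenta hydrolyses the fluorogenic substrate HMU-PC0 (9 uM final) over 60 min at 37 °C after a 10 min compound preincubation.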
An asterisk follows results filed as active; ? = inconclusive; . = no result given. Unless noted, calls follow the shape of the dose curve; as a rule, active = well fitted curve in the direction sought with a large enough effect; inconclusive = small, poorly fitted or top-dose-only effect, or another doubt; inactive = no such curve, though single readings can be large; an effect the other way counts as inactive or inconclusive.

SMILES	TDP1 cell CPT	DT40 TDP1 no CPT	IL-1B inflam inh	TGFb SMAD3 inh	HepG2 tox	ASM inhibitor
O=C(c1ccoc1)N1CCC2(CC1)Oc1ccc(F)cc1C(=O)C21CC(c2ccccc2)=NO1 (stereo not drawn)	?	?	-20	-18%	-10%	-9%
CC1Sc2ccc(S(=O)(=O)N3CCC(C(=O)Nc4cccc(Cl)c4)CC3)cc2NC1=O (stereo not drawn)	?	18µM*	?	?	-30%	-27%
O=C(c1ccc(Cl)cc1)C1CCCN(Cc2cccn2-c2ccccn2)C1 (stereo not drawn)	9.2µM*	?	-80*	-1%	-38%	-2%
O=C(Cc1cccc(NC(=O)C2CCCN(C(=O)C3CC3)C2)c1)Nc1ccc(C(=O)N2CCOCC2)cc1 (stereo not drawn)	6%	-3%	-1	13%	5%	3%
COc1ccc(-c2nn(-c3ccccc3)cc2C(=O)Nc2ccc(C(=O)O)cc2)cc1	2%	?	-26	-15%	-45%	19%
O=C(c1cc2cc(Cl)ccc2[nH]1)N1CCc2ccccc2C1	?	-46%	8	?	2%	0%
COc1ccc(NC(=O)CC2C(=O)N(c3ccc(Cl)cc3)C(=S)N2CCc2ccccn2)cc1 (stereo not drawn)	26µM*	?	-12	?	-21%	-18%
N#Cc1ccccc1NC(=O)C(=O)NCC(c1cccnc1)N1CCN(c2ccccc2)CC1 (stereo not drawn)	?	-18%	.	163%	119%	.
CC1(C(=O)Nc2ccc3c(c2)OCCO3)CCN1Cc1ccccc1OC(F)F (stereo not drawn)	?	?	10	0%	-49%	.
COC(=O)c1ccc(-c2csc(NC(=O)c3c(C)noc3C)n2)cc1	16µM*	21µM*	48	1%	13%	-8%
O=C(Cn1cnc2ccccc21)N/N=C/c1ccccc1	-11%	-20%	0	-10%	-14%	1%
CCOc1c(Cl)cc(C(=O)N(Cc2ccc(N(C)C)cc2)Cc2ccco2)cc1Cl	23µM*	13µM*	.	.	-30%	.
CN(Cc1cn(Cc2cccc(C(F)(F)F)c2)nn1)C1CN(Cc2cn(Cc3cccc(C(F)(F)F)c3)nn2)S(=O)(=O)C1 (stereo not drawn)	13µM*	13µM*	?	.	.	.
Clc1cccc[n+]1CCCCCC[n+]1ccccc1Cl	35µM*	-98%	.	-4%	7%	.
CC1CCc2nc(NC(=O)CN3CCN(c4ccccc4)CC3)sc2C1 (stereo not drawn)	?	21µM*	13	15%	7%	-6%
CC(C)CCNC(=O)c1ccc2c(c1)NC(=O)C(CS(=O)(=O)Cc1ccc(F)cc1)N2 (stereo not drawn)	16µM*	16µM*	.	?	-28%	.
COc1cc(NC(=O)C2CCN(S(=O)(=O)c3ccc4c(c3)CCCC(=O)N4)CC2)cc(OC)c1	.	.	.	27%	-1%	.
COc1ccc(C)cc1NC(=O)C(Sc1nnc2ccccn12)c1ccccc1 (stereo not drawn)	-20%	?	-23	-17%	-2%	1%
CCC(=O)N1CCc2cc(S(=O)(=O)NCCC(=O)NC3CCCCCC3)ccc21	?	-26%	3	-1%	-3%	-2%
COc1cc2[nH]c(=O)n(CCCCCC(=O)NCCc3c[nH]c4ccccc34)c(=O)c2cc1OC	?	?	?	-16%	-7%	-1%
Fc1ccccc1/C=C/c1ccc2ccccc2n1	?	?	8	-9%	-34%	2%
COc1ccc(S(=O)(=O)N(CC(=O)Nc2ccc(S(=O)(=O)N3CCOCC3)cc2)Cc2ccc(F)cc2)cc1	21µM*	15µM*	-21	-6%	0%	0%
CC(=O)Nc1ccc(S(=O)(=O)NCC(=O)OCC(=O)NC23CC4CC(CC(C4)C2)C3)cc1	3%	4%	0	?	-31%	4%
CCCCCCCN1C(N(C)C)=NC[C@@H]1Cc1ccccc1	12µM*	9.2µM*	?	?	-25%	0%

High-throughput results: PubChem, National Center for Advancing Translational Sciences (NCATS)
